This is an account of results in PubChem BioAssay AID588726 (The Scripps Research Institute Molecular Screening Center, 2011).

Each structure is given as a SMILES string. Hit rate of the full screen: of about 360,000 compounds, about 8,200 (2.3%) were called active. Shown is part of a subset that was picked to be rich in actives. Values without a mark were called inactive. Cut-off read from the data, not from the text of the source: active = inhibition above about 27%; inactive = the rest.

In the assay the target is Fructose-bisphosphate aldolase (Mycobacterium tuberculosis (strain ATCC 25618 / H37Rv)) (UniProt P9WQA3). The experiment in a line: M. tuberculosis aldolase activity blockers – biochemical, fluorescence, strain H37Rv, primary screen (AID 588726).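 Note: 0% = vehicle and 100% = reference inhibitor.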 The settings on record: purified M. tuberculosis FBA, fluorescence read-out, at 1 µM, active compounds read high.
Chain of Fructose-bisphosphate aldolase (Mycobacterium tuberculosis (strain ATCC 25618 / H37Rv)) (P9WQA3 whole entry, looked up): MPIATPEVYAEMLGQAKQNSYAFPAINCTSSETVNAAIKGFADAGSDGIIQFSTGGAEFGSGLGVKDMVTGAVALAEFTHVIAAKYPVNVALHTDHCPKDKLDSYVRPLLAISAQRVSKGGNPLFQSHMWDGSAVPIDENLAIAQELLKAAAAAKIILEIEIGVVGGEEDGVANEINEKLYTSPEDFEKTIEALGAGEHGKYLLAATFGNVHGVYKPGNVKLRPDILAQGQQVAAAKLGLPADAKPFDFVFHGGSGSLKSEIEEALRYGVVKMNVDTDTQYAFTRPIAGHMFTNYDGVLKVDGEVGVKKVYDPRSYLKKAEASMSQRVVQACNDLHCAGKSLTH
For `CCC1C(=O)c2ccccc2N(C)C1=O` (configuration not stated), the inhibition was 34.5% (active).

In the case of `COc1cc(OC)c(C(=O)OC(C)C(=O)Nc2cc(C(F)(F)F)ccc2Cl)cc1OC` (configuration not stated), the inhibition is -1.34%.

Turning to `CCc1ccc(OCC(=O)OC(C)C(=O)NC2CC2)cc1` (configuration not stated), the inhibition is -0.68%. On to `CSc1ncccc1C(=O)OCc1ccc(Br)cc1`, for which the inhibition was 2.13%. To `C=CCNc1nc(N)c(C(=C(C#N)C#N)c2ccccc2)s1` belongs 135% (active); to `CCCCOC(=O)Nc1sc2nc(C)cc(C)c2c1-n1cccc1`, 5.62%.

On to `O=C(Nn1c(-c2ccc(Cl)cc2)nc2ccccc2c1=O)c1cccnc1Cl`, for which the inhibition was 15%. Take `O=C(CCN1C(=O)C2C3CCC(C3)C2C1=O)Nc1ccc(Cl)cc1Cl` (configuration not stated): the inhibition is 3.23%. As for `CCN(CC)CCn1c(N)c(S(=O)(=O)c2ccccc2)c2nc3ccccc3nc21`, the inhibition is 73.8% (active). Turning to `CC(C)CCNc1nc(N2CCCC2)c2c(c1C#N)CCN(C)C2`, the inhibition was 4.23%. In the case of `CC(C)C(=O)Nc1oc(-c2ccccc2)cc1C#N`, the inhibition is 1.2%. On to `Cc1cccc(NC(=O)c2ccc3c(=O)n(CC4CCCO4)c(=S)[nH]c3c2)c1` (configuration not stated), for which the inhibition is -2.72%. Turning to `CSCC(=O)N1CCCC(C(=O)c2cc(F)ccc2F)C1` (configuration not stated), the inhibition was -1.12%. In the case of `CCCCNC(=O)CCNC(=O)c1ccc(C(C)(C)C)cc1`, the inhibition is -0.2%. The figure for `CCCCNc1c(-c2cccc(Sc3ccc(OC)cc3)c2)nc2ccccn12` is 40.1% (active); for `Cc1nc2c(-c3ccccc3)c(C)[nH]n2c(=O)c1Cl` it is 47.5% (active).

Consider `COc1cc2c(cc1OC)C(C(C)C)=NC(C)(C)C2`, for which the inhibition was 140% (active). Regarding `COC[C@@H]1NS(=O)(=O)c2ccc(Br)cc2O[C@H]1c1ccccc1`, the inhibition is -2.58%. `Cc1cc(=O)oc2c(C)c(OCC(=O)NCCN3CCOCC3)ccc12`: the inhibition is 16%. Take `CC(C)C(c1nnnn1C(C)(C)C)N1CCN(Cc2cccnc2)CC1` (configuration not stated): the inhibition is 0.62%.

For `O=Cc1c(N2CCN(c3cccc(Cl)c3)CC2)nc2ccccn2c1=O`, the inhibition was 6.06%. Consider `COc1cccc(CCNC(=O)COc2cccc3c2OC(C)(C)C3)c1`, for which the inhibition was -1.69%. With `O=C(CN1CCN(C2CCS(=O)(=O)C2)CC1)N1N=C(c2ccc(Cl)cc2)CC1c1ccco1` (configuration not stated), the inhibition is -0.95%. Regarding `COc1ccc(NC(=O)C2Cc3c(-c4ccc(Cl)cc4)ccnc3O2)cc1` (configuration not stated), the inhibition was -1.52%. The figure for `Cc1cc(Cl)ccc1N1C(=O)CC(SCCC(=O)O)C1=O` (configuration not stated) is 5.32%.

For `Cc1ccc(-c2nc(C#N)c(NCCCn3ccnc3)o2)cc1`, the inhibition was 71.6% (active). Consider `COc1ccccc1CNC(=O)C1CCN(c2nc3ccccc3o2)CC1`, for which the inhibition is 0.23%. As for `CCOC(=O)c1[nH]c2ccc(OC)cc2c1NC(=O)CCN1CCN(Cc2ccccc2)CC1`, the inhibition is 49.8% (active). The figure for `Cc1cc(C(C)(C)C)oc1C(=O)N(CC(=O)NC1CCCC1)Cc1ccc(Cl)cc1` is 3.61%. Regarding `Cc1ccc(Cc2c(-c3ccccc3)nc3ccc(Cl)cn23)cc1`, the inhibition is -2.09%. To `N/C(=N\OC(=O)CCn1cccc(C(F)(F)F)c1=O)c1ccc(OC(F)(F)F)cc1` belongs 1.82%; to `CCC(=O)Nc1ccccc1C(=O)N1CCN(Cc2ccccc2)CC1`, 1.09%; to `CCOC(=O)c1cc2c(=O)n3ccccc3nc2n(CC(C)C)c1=NC(=O)c1c(-c2c(F)cccc2Cl)noc1C`, 13.1%. For `Cc1cc(OCC(=O)NCC(O)c2ccccc2)c2c(C)c(C)c(=O)oc2c1` (configuration not stated), the inhibition was 66.1% (active). Regarding `Cc1nn(-c2ccccc2)c2c1C(c1cccc([N+](=O)[O-])c1)N(c1ccccc1)C(=O)N2` (configuration not stated), the inhibition was -3.95%. Consider `CCN(C(=O)CSc1ncnc2c1cnn2-c1ccccc1)C1CCS(=O)(=O)C1` (configuration not stated), for which the inhibition was 32.7% (active). The figure for `Clc1ccc2c(c1)C1=C(C(c3ccncc3)O2)C(c2ccc(Br)cc2)n2ncnc2N1` (configuration not stated) is 1.95%; for `CC(C)(C)c1ccc(/C=C/C(=O)NCCCn2ccnc2)cc1` it is 1.36%; for `CNc1cncc(-c2ccc(NS(C)(=O)=O)cc2)n1` it is 174% (active). For `Cc1nc(N=C(N)N)nc2c(C)cccc12`, the inhibition was 8%. Take `Fc1ccc(CSc2nnc(-c3cc4c(s3)-c3ccccc3CC4)o2)cc1`: the inhibition is 154% (active). With `CN(C)c1ccnc(Nc2ccc(F)cc2)c1C#N`, the inhibition is -3.67%. The figure for `COc1ccc(C(=O)NN2C(=O)C3C(c4ccccc4)C=CC(c4ccccc4)C3C2=O)cc1` (configuration not stated) is 1.1%; for `Cc1ccccc1NC(=O)Cn1c(=O)n(CC2CCCO2)c(=O)c2ccccc21` (configuration not stated) it is 2.56%.

As for `CCN1CCN(C(=O)c2ccc(CN(c3ccc(C)c(C)c3)S(C)(=O)=O)cc2)CC1`, the inhibition was -1.53%. With `COc1ccc(OC)c(NC(=O)Cn2c(=O)oc3ccccc32)c1`, the inhibition was -2.86%. The figure for `CCN(CC)C(=O)C1=C(C)N(Cc2ccc(F)cc2)C(=O)C(CC(=O)NC2CCCC2)C1` (configuration not stated) is -1.29%.

As for `OC(c1nnc(-c2ccccc2)o1)c1cccs1` (configuration not stated), the inhibition is -4.15%. Turning to `Cc1nccn1-c1ccc(NC(=O)[C@H]2O[C@@H](n3cnc4c(N)ncnc43)[C@H](O)[C@@H]2O)cc1`, the inhibition is 0.84%. To `Cc1noc(C)c1C(=O)NCCc1ccc(S(N)(=O)=O)cc1` belongs 0.56%; to `CCCc1cc(C(=O)N2CCCC(CO)(CCCc3ccccc3)C2)n(C)n1` (configuration not stated), -1.51%; to `NNc1cccc(C=Cc2ccccc2)cc1=O`, 21.6%.

As to `Cc1ccc(C=O)c([B-](F)(F)F)c1`, the inhibition was 2.07%. As to `Cc1ccc(-c2cn3cc(C)ccc3n2)cc1`, the inhibition is 56% (active). Consider `COc1ccccc1NC(=O)COC(=O)CNC(=O)C1CCCCC1`, for which the inhibition is 2.67%. The figure for `COc1ccccc1NC(=O)CCC(=O)OC(C)C(=O)c1ccccc1` (configuration not stated) is 2.76%.

With `COc1cc(Cl)c(C)cc1NC(=O)COC(=O)c1cc(SC)ccc1Cl`, the inhibition is 7.33%. Regarding `O=C(NCc1cccnc1)Nc1cccc(NC(=O)NCc2cccnc2)c1F`, the inhibition was 2.23%.

For `COc1ccc(C2CC(c3ccccc3)=NN2C(=O)c2ccc(Cl)c([N+](=O)[O-])c2)cc1` (configuration not stated), the inhibition is -0.72%. The figure for `COc1ccc(-c2ccc3c(c2)[C@@H]2C[C@H](N(C)S(=O)(=O)c4ccccc4)[C@H]([C@H](C)O)C(=O)N2CC3)cc1` is 4.15%; for `O=C(Cc1ccccc1[N+](=O)[O-])N1CCN(Cc2ccc3c(c2)OCO3)CC1` it is 0.16%; for `N#CCc1c[nH]c2ccc([N+](=O)[O-])cc12` it is -4.4%. To `CC(=O)N1CCN(C(=O)c2cc(-c3ccc(C)o3)nc3ccccc23)CC1` belongs 131% (active); to `c1cc(-c2ccc3[nH]ccc3c2)n2ccnc2c1`, 81.5% (active); to `COc1ccc(NC(=O)CSc2ncnc3[nH]ncc23)cc1`, 1.84%.

In the case of `Cc1ccccc1/[N+]([O-])=C/c1ccncc1`, the inhibition is 0.03%. With `CC12CN3CCN(CC(C3)/C1=N\NC(=O)c1ccccc1N)C2`, the inhibition was 1.1%. As for `COc1ccc(C(C)=O)cc1CSc1nc2nc(C)cc(C)n2n1`, the inhibition was -0.02%. `C[C@H](NC(=O)c1ccccc1Cl)C(=O)OCCOc1cccc(Cl)c1`: the inhibition is 4.6%.

As to `CC1=C(C(=O)N(C(C)C)C(C)C)CC(CC(=O)NCCCCc2ccccc2)C(=O)N1CCC1=CCCCC1` (configuration not stated), the inhibition was -1.08%. For the molecule `O=C1c2ccccc2NC(c2ccccn2)N1NS(=O)(=O)c1ccccc1` (configuration not stated), the inhibition was 11.3%. Take `CN(C)Cc1c(O)ccc2occ(C(O)c3ccccc3)c12` (configuration not stated): the inhibition was 6.31%. The figure for `CC(C)(C)NS(=O)(=O)NC(=O)C1=C(N2CCCC2)COC1=O` is -4.63%. Regarding `COc1cc(OC)cc(-c2c(-c3cccs3)c3cc(-c4ccc(OC)nc4)ccc3n2C)c1`, the inhibition was 1.28%.

Take `Cc1ccccc1NC(=O)c1ccc(COc2ccc3c(C)cc(=O)oc3c2)cc1`: the inhibition is 11.9%.

As for `COc1ccc(CCNC(=O)COc2cc(C)cc3oc(=O)c(C)c(C)c23)cc1OC`, the inhibition is 2.14%.

For `CN(CC(=O)NCCc1ccccn1)S(=O)(=O)c1ccc(Cl)cc1`, the inhibition is -1.58%.

`COc1cccc(CN2CCC(C(=O)NC(c3ccc4c(c3)OCO4)c3ccccn3)CC2)c1` (configuration not stated): the inhibition was 0.6%. In the case of `Cc1ccc(S(=O)(=O)N2CCC(C)CC2)cc1C(=O)NCc1ccccn1`, the inhibition is 2.4%. Take `COc1cccc(N(C(=O)c2ccn[nH]2)C2(C(=O)Nc3c(C)cccc3C)CCCCC2)c1`: the inhibition was -2.93%. As for `O=C(COc1cc2oc(=O)c3c(c2cc1Cl)CCC3)NCCCN1CCOCC1`, the inhibition is 6.36%.

As to `CC(=O)N1CC[n+]2c(-c3ccc([N+](=O)[O-])cc3)csc21`, the inhibition was -3.76%. On to `Cc1ccccc1OCC(=O)NNC(=O)c1ccc(-n2cncn2)c([N+](=O)[O-])c1`, for which the inhibition was -1.97%. Take `O=C(COc1ccccc1Cl)N1N=C(c2cccs2)CC1c1ccco1` (configuration not stated): the inhibition is 7.49%. In the case of `Cc1cc(Cl)c2oc(C(=O)N(C)C(C)c3ccccn3)c(C)c2c1` (configuration not stated), the inhibition was 5.49%. For the molecule `CCCc1nc2sc3c(c2c(=O)n1NC(=O)CCCl)CCCC3`, the inhibition was -0.17%.

Consider `COc1ccc(C(=O)N(CCN2CCOCC2)CC(=O)NC2CCCC2)cc1OC`, for which the inhibition was -0.65%. In the case of `O=C1C=C(c2ccccc2)CCC1`, the inhibition was 3.76%. `O=C(CN(C(=O)c1csnn1)c1ccc(Br)cc1)NC1CCCC1`: the inhibition is 2.14%. To `COCCCNC(=S)NCCNc1nc2cc(C)c(C)cc2cc1C#N` belongs 27.3% (active); to `CC1CCN(CC(=O)Nc2nccs2)CC1`, -1.23%. As to `COc1ccc(/C=N/n2c(C)cc(C)cc2=O)cc1`, the inhibition was 3.54%.
